Bioassay records (PubChem BioAssay)
BRCA1 expr up = BRCA1 expression activation; actives 1.1% (n = 380,000); Potency, µM (doses to about 46.1 µM), for inactives: at the highest dose activation, usual class: activators; MCF7-BRCA1-FFLuc reporter, luminescence, 48 h; response scale: scaled: vehicle 0%, 10 µM genistein 100%; AID 624202; also: nearly all actives have a fitted effect of over 80% in size
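Compounds are tested at multiple concentrations on MCF7 BRCA1-luciferase reporter cells seeded at 2000 per well; after 48 h, a single luminescence end-point is taken and curves fitted to the normalized data.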
Tb PFK inh = blocks T. brucei phosphofructokinase; O15648; T. brucei PFK, ADP-Glo luminescence; Potency, µM (series often up to 57.5 µM), for inactives: at the top dose activity, negative = inhibition, usual class: inhibitors; actives 0.17% (n = 330,000);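 also: 0% = uninhibited 1x PFK enzyme wells and -100% = no-enzyme wells; nearly all actives have a fitted effect of over 60% in size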
Target sequence (O15648 whole entry, looked up): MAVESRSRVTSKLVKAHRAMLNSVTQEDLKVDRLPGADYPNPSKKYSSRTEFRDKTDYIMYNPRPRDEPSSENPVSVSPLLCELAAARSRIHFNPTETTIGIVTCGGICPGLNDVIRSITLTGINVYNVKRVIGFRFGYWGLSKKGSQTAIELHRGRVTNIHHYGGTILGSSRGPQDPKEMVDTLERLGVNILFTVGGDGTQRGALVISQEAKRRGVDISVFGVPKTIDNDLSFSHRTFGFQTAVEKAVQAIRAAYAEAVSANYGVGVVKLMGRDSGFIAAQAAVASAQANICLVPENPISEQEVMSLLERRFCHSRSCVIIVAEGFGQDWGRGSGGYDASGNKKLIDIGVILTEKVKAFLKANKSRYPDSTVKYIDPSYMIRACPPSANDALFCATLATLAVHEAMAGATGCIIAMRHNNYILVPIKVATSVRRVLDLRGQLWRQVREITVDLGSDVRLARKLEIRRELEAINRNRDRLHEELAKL
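Activity is normalized to no-enzyme wells (full inhibition) and 1.25 nM enzyme wells (no inhibition). Reaction: 0.5 mM F6P, 0.1 mM ATP, 45 min RT, ADP-Glo luminescence; concentration-response curves fitted and classed by quality.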
PLK1 PBD inh = PLK1 (human) polo-box domain binding inhibition. P53350. Plk1 PBD binding of FITC phosphopeptide, fluorescence polarization. Potency, µM, inactives show max response, negative = inhibition, most hits filed as inhibitors. actives 2.8% (n = 360,000). AID 720504; also: series mostly up to about 57 µM; % is scaled to controls: 0 for no effect and ±100 for the full control effect; nearly all actives have a fitted effect of over 65% in size
VDR inhibitor = inhibitors of human vitamin D receptor. VDR-SRC2-3 peptide fluorescence polarization, 2 h. P11473. actives 0.93% (n = 400,000). Potency, µM, for inactives: max response, negative = inhibition, usual class: inhibitors; also: % is scaled to controls: 0 for no effect and ±100 for the full control effect
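FP read-out; VDR + SRC2-3 coactivator peptide; 23 nl compound by pintool; 2 h RT incubation; reagents held at 4 deg C, protected from light.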
TbPYK inh = confirmation of Trypanosoma brucei pyruvate kinase inhibitors; Potency, µM (series often up to 76.9 µM), for the others: top-dose activity change, negative = inhibition, most hits filed as inhibitors; shares compounds with PLK1 PBD inh; actives 67% (n = 890); AID 720569; recombinant TbPYK, Kinase-Glo ATP luminescence; also: % is scaled to controls: 0 for no effect and ±100 for the full control effect; nearly all actives have a fitted effect of over 70% in size
TbPYK ADP-Glo = TbPYK inhibition, orthogonal confirmation; actives 62% (n = 890); Potency, µM (highest dose often 76.9 µM), for inactives: at the highest dose activity change, negative = inhibition, most hits filed as inhibitors; shares compounds with PLK1 PBD inh; recombinant TbPYK, ADP-Glo luminescence, 60 min; also: % is scaled to controls: 0 for no effect and ±100 for the full control effect; nearly all actives have a fitted effect of over 75% in size
Active calls of the source: *; ? = inconclusive; / = no result given. Compounds with a hit are over-represented: about 3.9% of the library has one in this group of screens. Calls follow the shape of the dose curve; as a rule, active = well fitted curve in the direction sought with a large enough effect; inconclusive = small, poorly fitted or top-dose-only effect, or another doubt; inactive = no such curve, though single readings can be large; an effect the other way counts as inactive or inconclusive. Potency is read from the fitted curve at half-maximal effect.

SMILES | BRCA1 expr up | Tb PFK inh | PLK1 PBD inh | VDR inhibitor | TbPYK inh | TbPYK ADP-Glo
COc1ccc(OC)c(N=c2ssnc2Cl)c1 | -36.2% | ? | 2.67µM* | ? | 15.8µM* | 14.1µM*
O=C(CN1C(=O)C2CCCCN2c2ccc(C(=O)N3CCCC3)cc21)NCc1cccc(Cl)c1 (centres undefined) | / | / | / | 2.6% | / | /
CC(=O)N1CC[n+]2c(-c3ccc(Cl)cc3)csc21 | 4.4% | -25.0% | 5.97µM* | 20µM* | 15.8µM* | 7.08µM*
O=C(NCC1CCCO1)Nc1cc(Cl)cc(Cl)c1 (centres undefined) | 3.3% | 0.5% | -7.4% | 5.4% | / | /
O=C(N/N=C/c1ccccc1)c1[nH]ncc1Br | ? | -11.2% | -7.7% | 8.0% | -27.4% | 0.7%
O=C(CSc1ncccn1)N/N=C/c1cccc([N+](=O)[O-])c1 | 22.5% | -4.1% | -1.8% | -16.4% | / | /
Oc1[nH]c(=S)sc1C=C1N=c2ccccc2=N1 | 94.7% | -0.7% | -4.0% | -5.8% | 22.4µM* | ?
COc1ccc(CNC(=O)CCS(=O)(=O)c2cc3c4c(c2)CCN4C(=O)CC3)cc1OC | 7.4% | / | / | 12.9% | / | /
CC(=O)C1=C(O)C(=O)N(Cc2cccnc2)C1c1ccccc1 (centres undefined) | 10.8% | 4.6% | 1.1% | 1.7% | / | /
N#CC1=C2SCN(c3ccccc3)CN2C(=O)CC1c1c(Cl)cccc1Cl (centres undefined) | -2.1% | -21.9% | 13.4µM* | 22.4µM* | 3.16µM* | 2.51µM*
Cc1ccc(CNC(=O)C2CCN(S(=O)(=O)c3cccs3)CC2)o1 | -0.4% | -3.2% | -16.3% | ? | ? | ?
Cc1nnc(N=c2ssnc2Cl)o1 | -2.6% | ? | 1.68µM* | ? | 4.47µM* | 5.01µM*
COc1ccc(-c2nnc3ccc(SCC(=O)N4CCN(c5ccccc5)CC4)nn23)cc1 | 0.0% | / | -21.2% | -7.1% | ? | ?
CCCCN(C)CCNC(=O)c1ccc(Cn2c(=S)[nH]c3ccc(Br)cc3c2=O)cc1 | -46.2% | -7.2% | ? | 15.2% | 20µM* | 12.6µM*
Cn1c(N=Nc2ccc(N3CCOCC3)cc2)[n+](C)c2ccccc21 | -12.2% | ? | -6.9% | ? | 15.8µM* | 12.8%
COc1cc(OC)cc(OC(=O)C2CCN(C3=NS(=O)(=O)c4ccccc43)CC2)c1 | 9.6% | 0.0% | -6.8% | -5.4% | / | /
O=C(C[N+]12CN3CN(CN(C3)C1)C2)c1ccc(O)c(O)c1 | 3.2% | / | / | / | / | /
CCCc1cc(=O)[nH]c(Nc2cc(C)ccc2OC)n1 | / | / | / | -1.0% | / | /
COc1ccc(N2C(=O)CC(Sc3ncn[nH]3)C2=O)c(OC)c1 (centres undefined) | 1.3% | 1.1% | 29.9µM* | 0.0% | ? | ?
O=C(CSc1cccc2cccnc12)N1CCCC1 | -70.3% | -0.2% | 2.99µM* | -16.7% | ? | ?
COc1ccc(N(CC(=O)NCCSC(C)(C)C)S(C)(=O)=O)c(OC)c1 | 6.3% | -1.4% | -10.7% | -5.6% | 17.8µM* | ?
CN1CCN(C(=O)C[C@@H]2C=C[C@H](NS(=O)(=O)c3cccc(F)c3)[C@@H](CO)O2)CC1 | / | / | 1.3% | / | / | /
CN1C(=O)Cc2cc(S(=O)(=O)CCC(=O)N3CCN(c4ccc(Cl)cc4)CC3)ccc21 | / | / | / | 17.4% | / | /
CCN(CC)c1ccc(C(=C2C=CC(=[N+](CC)CC)C=C2)c2ccc(N(CC)CC)cc2)cc1 | -81.8% | / | 29.9µM* | ? | 22.4µM* | 14.2%
COc1cc2c(cc1OC)C1CCc3cc4c(cc3C1N=C2)OCO4 (centres undefined) | 10.5% | / | -4.8% | / | / | /
SMILES | BRCA1 expr up | Tb PFK inh | PLK1 PBD inh | VDR inhibitor | TbPYK inh | TbPYK ADP-Glo
CCCCN1CC(=O)N2[C@H]3c4cc(Cl)ccc4OC[C@@H]3[C@H](C(=O)OCC)[C@]2(C)C1=O | -5.5% | 4.5% | -11.2% | 3.2% | / | /
O=c1cc(-c2cccc(O)c2)oc2ccc(O)cc12 | / | / | / | -4.5% | / | /
CCn1c(CSc2nnc(-c3cccnc3)n2-c2ccccc2C)nc2cc(C(=O)O)ccc21 | / | -9.1% | / | / | / | /
Cc1ccc(/C=C/C(=O)N2CC(C)CC(C)C2)o1 (centres undefined) | -23.1% | -18.7% | 26.7µM* | ? | ? | 31.6µM*
C=CCn1c(SC(F)F)nc2scc(-c3ccco3)c2c1=O | -76.6% | 1.1% | -11.3% | ? | / | /
CCN1/C(=C/c2ccc3ccccc3[n+]2CC)C=Cc2ccccc21 | -98.9% | -15.6% | -22.0% | 15.5% | 11.2µM* | ?
CCOC(=O)CNC(=O)O[C@@H]1C(=O)c2cc(Br)ccc2O[C@H]1c1cccc(OC)c1 | / | / | / | 7.5% | / | /
CCOC(=O)CCc1c(C)nc(SCCCn2c(=O)[nH]c3ccccc32)c(C#N)c1C | 12.0% | -22.9% | -15.5% | 7.2% | 5.62µM* | 14.1µM*
CCOc1ccccc1-n1c(=S)sc2c(=O)n(-c3ccccc3)c(=S)[nH]c21 | -16.5% | -0.5% | 2.9% | -27.5% | 11.2µM* | 11.2µM*
COc1ccccc1-n1c(=S)[nH]c2c(sc(=S)n2-c2ccccc2C)c1=O | 0.0% | -1.5% | 26.7µM* | ? | 5.01µM* | 14.1µM*
OC(c1ccccc1)c1nc2ccccc2n1Cc1c(F)cccc1Cl (centres undefined) | / | / | / | 14.2% | / | /
COc1cccc([C@@H]2Oc3ccc(OC)cc3C[C@H]2O)c1 | / | / | / | -0.9% | / | /
COc1ccc(OC)c(C2CC(=O)N3CN(c4cccc(Cl)c4C)CSC3=C2C#N)c1 (centres undefined) | 0.3% | -13.1% | ? | 31.6µM* | 15.8µM* | 7.94µM*
CN(C)c1cccc2c(C=C(C#N)C#N)ccc(N(C)C)c12 | 27.6% | -5.7% | -8.6% | -13.3% | ? | ?
O=[N+]([O-])c1ccc(/C=C/c2ccnc3ccccc23)c([N+](=O)[O-])c1 | -25.2% | / | / | / | / | /
COc1cc(C=C2C(=O)C=CC2=O)ccc1O | -63.6% | / | 5.32µM* | / | 1.12µM* | 1.12µM*
S=C(c1ccc(-c2ccc(Cl)cc2Cl)o1)N1CCCC1 | 49.3% | -8.0% | ? | ? | ? | ?
CCCCOc1ccc(NC(=O)CCSc2nccn2C)cc1 | 52.7% | 1.8% | -0.6% | -1.5% | 2µM* | 2.24µM*
CN(C(=O)c1ccc(NC(=O)C2CCN(C(=O)OC(C)(C)C)CC2)cc1)C1CCC1 | -8.3% | 4.1% | -3.1% | -1.3% | / | /
CN(C)C(=S)N=Nc1[nH]c2ccccc2c1O | 17.1% | 8.2% | 16.8µM* | -0.4% | 5.62µM* | 6.31µM*
O=C1NN(c2ccccc2)C(=O)/C1=C/c1cccs1 | / | 11.1% | / | / | / | /
Cc1cc(C)c(NC(=O)CSc2nc(=O)[nH]c3c2CCCC3)c(C)c1 | / | / | / | 1.9% | / | /
COCC(=O)Nc1nnc(C2CCCCC2)s1 | -2.2% | -1.5% | -22.6% | -5.4% | / | /
